# Laboratory results: PMC7862700, “An all-to-all approach to the identification of sequence-specific readers for epigenetic DNA modifications on cytosine”
# Columns and labels:
# Test in all cases: DAPPL (digital affinity profiling via proximity ligation, sequencing); 10 mM Tris-HCl pH 7.5, 50 mM NaCl, 1 mM DTT, 4% glycerol, room temperature, 30 min; GST-TFs on glutathione beads, 16-mer random dsDNA library, 0.1% formaldehyde crosslink after washing; high values mean tight binding
# Settings in all cases: protein: recombinant; tags: N-terminal GST; dsDNA, one strand shown
# FLI1 = target: T1, FLI1 (Homo sapiens, UniProt Q01543 1-452)
# T1 sequence: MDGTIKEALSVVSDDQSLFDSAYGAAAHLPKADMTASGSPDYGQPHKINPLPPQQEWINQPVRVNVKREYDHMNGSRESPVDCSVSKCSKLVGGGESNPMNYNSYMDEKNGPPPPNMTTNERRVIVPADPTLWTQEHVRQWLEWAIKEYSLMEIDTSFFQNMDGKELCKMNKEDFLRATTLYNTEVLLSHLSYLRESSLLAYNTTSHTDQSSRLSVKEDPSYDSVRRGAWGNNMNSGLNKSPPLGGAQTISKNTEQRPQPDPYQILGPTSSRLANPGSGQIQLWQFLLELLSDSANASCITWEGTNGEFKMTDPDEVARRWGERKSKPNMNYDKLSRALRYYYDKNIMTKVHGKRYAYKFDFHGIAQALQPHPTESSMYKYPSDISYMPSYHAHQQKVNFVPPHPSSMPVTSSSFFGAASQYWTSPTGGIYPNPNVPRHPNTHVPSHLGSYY
# Procedure, shortened: (§1)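 After expression in yeast as GST fusions, human transcription factors were bound to glutathione beads, DNA-barcoded and mixed with a tag-only sample. The pools were incubated with 200 nmole of a 16-mer random double-stranded DNA library in Tris/NaCl/DTT/glycerol buffer (30 min, room temperature), washed and crosslinked with 0.1% formaldehyde. Proximity ligation with BsaI/T4 ligase ran for 1 h at 37 °C, before PCR amplification and sequencing on an Illumina NextSeq500. Binding signal is a hexamer's read frequency for a factor divided by its frequency for the tag-only sample.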
# ELK1 = target: T2, ELK1 (Homo sapiens, UniProt P19419 1-428)
# T2 sequence: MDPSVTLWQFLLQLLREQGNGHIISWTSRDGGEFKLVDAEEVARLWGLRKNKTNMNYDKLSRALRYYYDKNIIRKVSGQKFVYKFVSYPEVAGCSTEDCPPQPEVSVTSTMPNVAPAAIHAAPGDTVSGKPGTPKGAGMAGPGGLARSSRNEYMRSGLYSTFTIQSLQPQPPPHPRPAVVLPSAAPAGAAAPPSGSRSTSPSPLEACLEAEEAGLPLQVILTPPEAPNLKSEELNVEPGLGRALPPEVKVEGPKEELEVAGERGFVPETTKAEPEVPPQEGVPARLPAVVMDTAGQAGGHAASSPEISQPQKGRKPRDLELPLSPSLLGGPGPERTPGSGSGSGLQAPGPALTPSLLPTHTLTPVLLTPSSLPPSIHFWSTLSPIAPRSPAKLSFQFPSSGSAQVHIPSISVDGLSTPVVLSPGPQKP
# Procedure, shortened: as §1
# GABPA = target: T3, GABPA (Homo sapiens, UniProt Q06546 1-454)
# T3 sequence: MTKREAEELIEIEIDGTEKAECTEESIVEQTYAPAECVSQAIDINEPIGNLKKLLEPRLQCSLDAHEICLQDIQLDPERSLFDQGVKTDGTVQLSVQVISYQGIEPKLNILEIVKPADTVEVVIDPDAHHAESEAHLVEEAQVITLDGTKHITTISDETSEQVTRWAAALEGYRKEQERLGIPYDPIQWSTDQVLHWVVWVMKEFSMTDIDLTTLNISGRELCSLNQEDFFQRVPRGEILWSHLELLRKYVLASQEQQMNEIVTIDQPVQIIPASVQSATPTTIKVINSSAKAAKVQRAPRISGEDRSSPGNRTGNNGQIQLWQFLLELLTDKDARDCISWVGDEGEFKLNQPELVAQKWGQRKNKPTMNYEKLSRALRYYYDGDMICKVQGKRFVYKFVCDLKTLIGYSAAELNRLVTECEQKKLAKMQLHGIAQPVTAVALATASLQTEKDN
# Procedure, shortened: as §1
# ERG = target: T4, ERG (Homo sapiens, UniProt P11308 1-479)
# T4 sequence: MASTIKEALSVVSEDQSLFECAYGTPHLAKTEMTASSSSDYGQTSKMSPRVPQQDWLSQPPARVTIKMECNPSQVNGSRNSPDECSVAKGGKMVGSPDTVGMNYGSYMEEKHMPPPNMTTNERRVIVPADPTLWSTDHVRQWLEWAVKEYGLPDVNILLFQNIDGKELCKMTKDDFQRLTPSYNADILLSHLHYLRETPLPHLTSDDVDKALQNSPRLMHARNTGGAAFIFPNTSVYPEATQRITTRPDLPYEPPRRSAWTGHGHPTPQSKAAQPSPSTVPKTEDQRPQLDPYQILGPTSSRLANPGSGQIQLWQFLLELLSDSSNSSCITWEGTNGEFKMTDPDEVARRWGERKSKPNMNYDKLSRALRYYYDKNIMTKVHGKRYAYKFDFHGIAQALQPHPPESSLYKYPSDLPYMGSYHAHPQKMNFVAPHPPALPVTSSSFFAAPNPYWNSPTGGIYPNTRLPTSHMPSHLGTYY
# Procedure, shortened: as §1
# ELF1 = ELF1 (Homo sapiens, UniProt P32519 1-619)
# Procedure, shortened: as §1
# EHF = target: T5, EHF (Homo sapiens, UniProt Q9NZC4 1-300)
# T5 sequence: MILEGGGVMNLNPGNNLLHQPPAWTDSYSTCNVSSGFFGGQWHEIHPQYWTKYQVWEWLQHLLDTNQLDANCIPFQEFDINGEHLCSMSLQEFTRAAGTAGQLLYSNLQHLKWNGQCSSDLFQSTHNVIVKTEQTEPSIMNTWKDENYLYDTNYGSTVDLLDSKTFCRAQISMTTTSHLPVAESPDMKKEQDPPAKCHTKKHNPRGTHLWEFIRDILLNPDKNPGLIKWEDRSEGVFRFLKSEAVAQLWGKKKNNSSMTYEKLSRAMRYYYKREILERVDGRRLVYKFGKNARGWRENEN
# Procedure, shortened: as §1
# SPI1 = SPI1 (Homo sapiens, UniProt P17947 1-270)
# Procedure, shortened: as §1
# SPIB = SPIB (Homo sapiens, UniProt Q01892 1-262)
# Procedure, shortened: as §1
# ELK3 = target: T6, ELK3 (Homo sapiens, UniProt P41970 1-407)
# T6 sequence: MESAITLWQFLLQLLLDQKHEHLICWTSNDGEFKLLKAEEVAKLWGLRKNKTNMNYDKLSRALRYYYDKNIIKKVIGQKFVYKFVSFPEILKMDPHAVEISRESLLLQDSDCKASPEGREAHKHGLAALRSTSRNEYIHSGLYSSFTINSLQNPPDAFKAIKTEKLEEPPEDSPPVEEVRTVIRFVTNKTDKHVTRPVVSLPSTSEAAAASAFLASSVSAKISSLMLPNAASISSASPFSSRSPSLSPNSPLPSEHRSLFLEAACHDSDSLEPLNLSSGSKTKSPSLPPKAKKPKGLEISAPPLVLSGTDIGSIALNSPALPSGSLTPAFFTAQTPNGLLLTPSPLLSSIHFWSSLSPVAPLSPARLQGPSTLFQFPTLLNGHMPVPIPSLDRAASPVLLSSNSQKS
# Procedure, shortened: as §1
# ELF1, sequence (P32519 whole entry): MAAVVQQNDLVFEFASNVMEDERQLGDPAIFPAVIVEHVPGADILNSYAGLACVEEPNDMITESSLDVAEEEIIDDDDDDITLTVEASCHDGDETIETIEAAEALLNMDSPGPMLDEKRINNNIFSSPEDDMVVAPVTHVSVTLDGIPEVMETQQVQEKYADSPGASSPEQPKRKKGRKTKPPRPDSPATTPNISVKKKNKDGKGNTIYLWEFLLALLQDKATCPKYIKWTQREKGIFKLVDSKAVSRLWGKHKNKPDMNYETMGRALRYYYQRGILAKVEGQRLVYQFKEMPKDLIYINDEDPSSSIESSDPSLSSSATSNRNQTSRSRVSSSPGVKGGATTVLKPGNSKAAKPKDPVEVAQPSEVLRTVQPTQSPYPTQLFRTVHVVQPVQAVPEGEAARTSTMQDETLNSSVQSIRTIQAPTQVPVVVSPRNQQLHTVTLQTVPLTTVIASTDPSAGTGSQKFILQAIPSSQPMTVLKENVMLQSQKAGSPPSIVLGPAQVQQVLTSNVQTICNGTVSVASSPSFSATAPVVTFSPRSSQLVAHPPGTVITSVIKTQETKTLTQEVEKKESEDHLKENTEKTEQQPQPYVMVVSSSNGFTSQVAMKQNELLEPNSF
# SPIB, sequence (Q01892 whole entry): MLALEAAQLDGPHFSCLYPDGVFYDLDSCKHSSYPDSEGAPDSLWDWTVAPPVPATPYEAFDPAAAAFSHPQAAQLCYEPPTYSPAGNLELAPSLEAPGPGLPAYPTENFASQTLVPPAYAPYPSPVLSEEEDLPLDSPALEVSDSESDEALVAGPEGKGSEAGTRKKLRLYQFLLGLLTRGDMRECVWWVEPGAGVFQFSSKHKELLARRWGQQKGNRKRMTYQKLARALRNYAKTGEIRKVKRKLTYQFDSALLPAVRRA
Sequence,binding signal (FLI1),binding signal (ELK1),binding signal (GABPA),binding signal (ERG),binding signal (ELF1),binding signal (EHF),binding signal (SPI1),binding signal (SPIB),binding signal (ELK3)
GCTTTA,"1.19 fold enrichment (6-mer frequency, TF over GST control)","1.13 fold enrichment (6-mer frequency, TF over GST control)","1.08 fold enrichment (6-mer frequency, TF over GST control)","1.05 fold enrichment (6-mer frequency, TF over GST control)","1.09 fold enrichment (6-mer frequency, TF over GST control)","1.09 fold enrichment (6-mer frequency, TF over GST control)","1.16 fold enrichment (6-mer frequency, TF over GST control)","1.09 fold enrichment (6-mer frequency, TF over GST control)","1.24 fold enrichment (6-mer frequency, TF over GST control)"
CACTAA,"1.09 fold enrichment (6-mer frequency, TF over GST control)","1.21 fold enrichment (6-mer frequency, TF over GST control)","1.11 fold enrichment (6-mer frequency, TF over GST control)","1.1 fold enrichment (6-mer frequency, TF over GST control)","1.18 fold enrichment (6-mer frequency, TF over GST control)","1.21 fold enrichment (6-mer frequency, TF over GST control)","1.19 fold enrichment (6-mer frequency, TF over GST control)","1.18 fold enrichment (6-mer frequency, TF over GST control)","1.18 fold enrichment (6-mer frequency, TF over GST control)"
AATTCC,"1.95 fold enrichment (6-mer frequency, TF over GST control)","1.93 fold enrichment (6-mer frequency, TF over GST control)","1.81 fold enrichment (6-mer frequency, TF over GST control)","1.96 fold enrichment (6-mer frequency, TF over GST control)","1.86 fold enrichment (6-mer frequency, TF over GST control)","2.05 fold enrichment (6-mer frequency, TF over GST control)","1.89 fold enrichment (6-mer frequency, TF over GST control)","2.02 fold enrichment (6-mer frequency, TF over GST control)","1.94 fold enrichment (6-mer frequency, TF over GST control)"
GATTCA,"1.11 fold enrichment (6-mer frequency, TF over GST control)","1.15 fold enrichment (6-mer frequency, TF over GST control)","1.17 fold enrichment (6-mer frequency, TF over GST control)","1.11 fold enrichment (6-mer frequency, TF over GST control)","1.17 fold enrichment (6-mer frequency, TF over GST control)","1.18 fold enrichment (6-mer frequency, TF over GST control)","1.16 fold enrichment (6-mer frequency, TF over GST control)","1.04 fold enrichment (6-mer frequency, TF over GST control)","1.1 fold enrichment (6-mer frequency, TF over GST control)"
CTAGTT,"1.37 fold enrichment (6-mer frequency, TF over GST control)","1.4 fold enrichment (6-mer frequency, TF over GST control)","1.42 fold enrichment (6-mer frequency, TF over GST control)","1.3 fold enrichment (6-mer frequency, TF over GST control)","1.31 fold enrichment (6-mer frequency, TF over GST control)","1.23 fold enrichment (6-mer frequency, TF over GST control)","1.34 fold enrichment (6-mer frequency, TF over GST control)","1.48 fold enrichment (6-mer frequency, TF over GST control)","1.21 fold enrichment (6-mer frequency, TF over GST control)"
TTCGTT,"1.33 fold enrichment (6-mer frequency, TF over GST control)","1.4 fold enrichment (6-mer frequency, TF over GST control)","1.33 fold enrichment (6-mer frequency, TF over GST control)","1.25 fold enrichment (6-mer frequency, TF over GST control)","1.32 fold enrichment (6-mer frequency, TF over GST control)","1.36 fold enrichment (6-mer frequency, TF over GST control)","1.29 fold enrichment (6-mer frequency, TF over GST control)","1.33 fold enrichment (6-mer frequency, TF over GST control)","1.24 fold enrichment (6-mer frequency, TF over GST control)"
CATATA,"1.17 fold enrichment (6-mer frequency, TF over GST control)","1.07 fold enrichment (6-mer frequency, TF over GST control)","1.14 fold enrichment (6-mer frequency, TF over GST control)","1.08 fold enrichment (6-mer frequency, TF over GST control)","1.12 fold enrichment (6-mer frequency, TF over GST control)","1.06 fold enrichment (6-mer frequency, TF over GST control)","1.06 fold enrichment (6-mer frequency, TF over GST control)","1.06 fold enrichment (6-mer frequency, TF over GST control)","1.22 fold enrichment (6-mer frequency, TF over GST control)"
